Hit rate of the full screen: of about 65,000 compounds, about 2,100 (3.2%) showed an effect of 50% or more. The median lay at about -52%. This is one part of a sample in which strong results are shown more often than they occur.
test system: Plasmodium falciparum; assay: Screen against P. falciparum Asexual Blood Stage (ABS), at 5uM; assay type: functional, Dd2; details: tested at 5 uM

SMILES	INHIBITION
CO[C@@H]1CN(c2ccccc2)S(=O)(=O)[C@@]12CCN(Cc1ccccc1)C2	-32.5%
O=C(COCC1CC1)NCC(c1ccccc1)N1CCc2sccc2C1 (stereo not given)	-122%
CC(C)OCc1ncn2c1CN(Cc1ccoc1)CCC2	-4.62%
Cc1cc(C)n(C2CN(CC(O)c3ccc(C(F)(F)F)cc3)C2)n1 (stereo not given)	65.4%
CC(C)COc1ccccc1C(N)CC(C)C (stereo not given)	28.3%
CN1CCCCC1c1ncc2c(n1)CCN(Cc1ccc(Cl)c(F)c1)C2 (stereo not given)	65.6%
CCCc1ccc(S(=O)(=O)Nc2ccc(=O)n(C)c2)cc1	-53.7%
COc1ccc(OCC2CCCN(Cc3ccncc3)C2)cc1 (stereo not given)	4.05%
CN1CC[C@]2(CN(CC3CCOC3)C[C@H]2c2ccccc2)C1=O (stereo not given in full)	-65.9%
COc1ccc(C(NCc2ccc(C#N)cc2)C2CC2)cc1 (stereo not given)	60.9%
O=C(N[C@]12CC1CN(C(=O)c1ccco1)C2)c1ccco1 (stereo not given in full)	37.7%
CCc1nc(C2CCCN2CCCS(=O)(=O)c2ccccc2)no1 (stereo not given)	48.7%
COCCN1CCN(C(=O)N2CCCC2)Cc2ccc(C)nc21	-114%
O=C([C@@H]1Cc2[nH]cnc2CN1C(=O)NC1CCCCC1)N1CCCC1	-56.1%
Cc1cncc(C(=O)NCCSCc2cccs2)c1	-11%
Cc1ncc(C(=O)N2CCCC2(C)C(=O)N2CCOCC2)c(C)n1 (stereo not given)	-32.2%
c1ccc(N2CCC(NCc3cccc4cn[nH]c34)C2)cc1 (stereo not given)	-37.2%
Cc1ccc(CNCC2CCN(CC(O)c3ccccc3)CC2)o1 (stereo not given)	62.5%
Cc1ccc2nc(CN3CCCCC3CCn3cccn3)cn2c1 (stereo not given)	-63.2%
O=C(N[C@@H]1CNCCC[C@H]1O)c1ccc(OCCN2CCCC2)cc1	-65.9%
O=C(CN1CCCC1c1cccs1)N1CCc2sccc2C1 (stereo not given)	3.62%
CCOC(=O)C1CN(CC2CC2)Cc2ncn(CC)c21 (stereo not given)	14%
O=C(c1ccc[nH]1)N1C[C@@H]2CC[C@H]1CN(C1Cc3ccccc3C1)C2	-60.5%
Cn1ccc(NC(=O)CN2C[C@@H]3CC[C@H]2CN(Cc2ccccn2)C3)n1	-21.7%
CN(C)CC(=O)N1CCC2(CC(=O)N(c3cccc(C#N)c3)C2)C1 (stereo not given)	-30%
CCn1cc(CN2CCCC(c3[nH]ncc3-c3ccc(C)cc3)C2)cn1 (stereo not given)	60.9%
Cc1nc2sccn2c1CNC1(c2ccccc2F)CCCC1	-5.97%

SMILES	INHIBITION
Cc1cccc(NC(=O)c2[nH]nc(C(C)C)c2Br)n1	57.6%
Cc1ccc(CN2Cc3nnn(C)c3C(COCC3CC3)C2)s1 (stereo not given)	-90.4%
CC(C)(C)NC(=O)c1ccn(COc2ccccc2Cl)n1	-35.7%
Cc1cc(N2CCC(c3ncc[nH]3)CC2)cc(C)n1	-26.7%
CCS(=O)(=O)NCc1nc(C)cc(N2CCCCC2)n1	-38.7%
Fc1ccc(C(NCc2nnc(-c3ccco3)o2)C2CCC2)cc1 (stereo not given)	-32.2%
COc1c(CNCC(O)c2ccccc2)c(C(C)C)nn1C (stereo not given)	0.811%
CCN(CC)CC1CN(CCc2ccccc2)Cc2nccn2C1 (stereo not given)	58.7%
O=C(NCc1cc(=O)n2c(n1)CN(CC1CC1)CCC2)c1ccsc1	-69.7%
COc1ccc(CNC(C)c2cccc(Br)c2)c(OC)c1OC (stereo not given)	67.1%
C[C@]1(O)CN(CC(=O)N2CCCC2)CC[C@@H]1Oc1cccc(F)c1	25%
COc1cc(CNCc2ccc(C(C)O)cc2)cc2c1OCO2 (stereo not given)	9.88%
O=C(NC1CC1)[C@@H]1CCO[C@@H]2CCN(Cc3ccsc3)C[C@H]21	-48.8%
CSc1ccc(-c2nc(CN3CCNCC3C)c(C)o2)cc1 (stereo not given)	35.1%
Cn1cc(N2CC3(CCN(Cc4ccoc4)CC3)OCC2=O)cn1	-50.3%
N#CC1(C(=O)N2C[C@H](Nc3ncccn3)[C@@H](C3CC3)C2)CCOCC1	-92.4%
N[C@H]1CN(Cc2cnc(N3CCCC3)nc2)C[C@@H]1C1CC1	-9%
CC1CCCN1C1CCN(C(=O)c2cccc(-c3ccoc3)c2)CC1 (stereo not given)	53.6%
CO[C@@H]1CCN(Cc2ccc(C)o2)[C@H]1Cc1ccccc1	-45.5%
CC(C)(C)OC(=O)N1CCCc2ccc(NCc3ccon3)cc21	-31.3%
CNc1ccc(CC2CCCN(Cc3c[nH]cn3)C2)nn1 (stereo not given)	-105%
CC(C)c1cc(C(=O)NCCc2nc(-c3ccncc3)n[nH]2)[nH]n1	66.4%
CC(C)(C#N)c1ccccc1CN1CCC(N2CCCC2=O)CC1	-50.6%
CSc1ccc(CN2CCCC3(CNC(=O)c4ccccc4O3)C2)cc1 (stereo not given)	-85.7%
CSCCNc1ccc(C(=O)N(C)Cc2ccc3ccccc3n2)cn1	-73.9%
Cn1nccc1C(=O)N1CCCN(CCCc2ccccc2)CC1	-14.1%
Cc1c(NC(=O)c2ncn[nH]2)cccc1C(=O)NC(C)(C)C	-21%

SMILES	INHIBITION
CN(C)C1Cc2ccccc2N(S(=O)(=O)c2ccc(C#N)cc2)C1 (stereo not given)	49.9%
CC(Cn1cccn1)NCc1ccc(OCc2ccncc2)cc1 (stereo not given)	-96.3%
Clc1ccc2cccnc2c1CN1CCCCC1Cn1cncn1 (stereo not given)	48.2%
COCC(=O)Nc1ccnn1-c1ccc(Cl)cc1	68.3%
CC(Nc1cnn(C)c(=O)c1Cl)c1ccc(F)cc1 (stereo not given)	-75.2%
CNC(=O)c1nc(CN2CCOC(C(F)(F)F)C2)no1 (stereo not given)	-43.7%
Cn1cc(CN2C[C@H]3CCC[C@@]3(COCC3CC3)C2)cn1	54.1%
CN(C)CCNC(=O)c1ccc2ccc(N(C)CC3CC3)n2c1	19.9%
CCn1cc(CNCC(c2ccc(C)s2)N2CCOCC2)cn1 (stereo not given)	65.7%
Cc1ccsc1CN(CCN(C)C)C(=O)c1ccc(C#N)nc1	46.5%
CC(C)c1nnc2ccc(N3CCCC(C(=O)Nc4nccs4)C3)nn12 (stereo not given)	-58%
CN1CCC(Oc2ccc(NC(=O)c3ccccc3Br)cc2)CC1	-76%
COC[C@@]12CCC[C@@H]1CN(C(=O)CN(C)C)C2	-1.68%
CC(C)c1nc(CN2CCCCC2Cn2cncn2)cs1 (stereo not given)	-30.9%
Cn1cc(CN2C[C@H](N3CCOCC3)[C@@H]3OCCC[C@@H]32)cn1	-93.3%
CC1CN(Cc2ccccc2)CCCN1CCS(C)(=O)=O (stereo not given)	39.2%
COc1ccc2c(c1)C(=O)NC1(CC2)CCN(Cc2ccccc2)C1 (stereo not given)	64.7%
CCc1nnc2n1CCN(C(C(=O)NC1CC1)c1ccccc1)C2 (stereo not given)	-119%
CCc1n[nH]c(C2CN(C(=O)c3ccnc(N(C)C)c3)CCO2)n1 (stereo not given)	-77.2%
Cn1ccnc1C(O)(CCNCc1ccco1)C(F)(F)F (stereo not given)	64.6%
Cc1ccc(CCNc2nc(-c3ccncc3)nc3c2CCNCC3)o1	-88.2%
COc1cc(OC)cc(-c2cccc3c2OC(CN)C3)c1 (stereo not given)	68.3%
CC(C)C(=O)NCCc1nc(-c2ccncc2)n[nH]1	-11.5%
CSCCCNC(=O)C(c1ccccc1C)N(C)C (stereo not given)	-35.8%
CCc1cc(=O)[nH]c(-n2nc(C3CC3)cc2NC(=O)C2CC2)n1	-66.5%
NC(=O)C1CCN(c2nccc(-c3c[nH]nc3C3CCCCC3)n2)CC1	16.3%
C1CC(c2noc(C3CC3)n2)N(Cc2nnc(C3CC3)o2)C1 (stereo not given)	-1.02%

SMILES	INHIBITION
CN(C)[C@@H]1C[C@@H](CO)N(C(=O)Nc2ccc(SC(F)(F)F)cc2)C1	7.77%
COc1cc(C)ccc1OCC(=O)Nc1ccnc(OCCN(C)C)c1	-18.6%
O=C(Nc1ccccc1)C1CN(Cc2ccco2)CC12CCOCC2 (stereo not given)	-3.58%
O=C(CN1CCCC1Cn1cccn1)NCCC1=CCCCC1 (stereo not given)	-61.8%
Cc1noc(C2CCCN2C(=O)C2CCC2)n1 (stereo not given)	-24%
COCCNC(=O)[C@H]1C[C@@H]2CCN(Cc3nccs3)C[C@H]2O1	-127%
CO[C@H]1CCN(C(=O)Cc2ccccn2)[C@H]1Cc1ccncc1	-128%
CN(CCc1ccncc1)CCc1nccs1	-102%
c1nc2n(c1CN1CCCC1)CCN(C1CCOCC1)CC2	-7.43%
CCCNS(=O)(=O)Cc1ccc(Br)cc1	-14.1%
COc1ccc(CN(Cc2ccsc2)CC2CCCO2)cn1 (stereo not given)	-101%
CN1CCC2(CCCN(S(=O)(=O)c3ccc(-c4cnco4)s3)C2)C1 (stereo not given)	52.1%
CCN1CCCC(O)(c2nc(C)c(CCOc3ccc(F)cc3)s2)CC1 (stereo not given)	23.9%
Cn1nccc1C(=O)N1CC[C@]2(C[C@H](OCc3ccccn3)CO2)C1	-58%
CCC(CC)C(=O)N1CCC2(CC1)c1ccccc1[C@@H](OC)[C@@H]2O	-1.77%
Cc1ccc(CNC2CCCc3c2cnn3Cc2ccccc2)s1 (stereo not given)	16.3%
O=C1CCC2(CCN(Cc3ccc(F)cc3Cl)CC2)CN1CCO	-54%
COC(=O)c1cc(C(=O)N2CCCCCC2)n(-c2ccccc2)n1	-126%
Cn1ccnc1CN1CCC(F)(F)C2(CCN(c3cccnc3)C2)C1 (stereo not given)	60.4%
CC(NCC(N)=O)c1c(F)cccc1Cl (stereo not given)	-21.3%
COCC(=O)N(C)Cc1ccc(F)c(F)c1	-52.4%
c1cnc(-c2nc(CN3CCCC(N4CCCC4)C3)cs2)nc1 (stereo not given)	51.7%
O=C(c1ccc(F)cc1)N1CC[C@H]2[C@H]1CCN2CC1CCOCC1	-112%
O=C(CN1CCCC1Cn1cncn1)Nc1ccc(Cl)cn1 (stereo not given)	-112%

Reference: ChEMBL document CHEMBL4513216, “Probing the Open Global Health Chemical Diversity Library for Multistage-Active Starting Points for Next-Generation Antimalarials” (ACS Infect Dis, 2020)
